From PubChem BioAssay (NCI)
Compounds without any hit were thinned out: in the full panel of roughly 79,000, 15% have a hit. Calls of active or inactive are those of the source. No stated cut-off is given here; in the data, active means growth inhibition above about 70%; inactive means the rest.

Legend:
[1] = NCI Yeast Anticancer Drug Screen. Data for the rad52 strain (AID 147);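 further: 0% = growth of vehicle-treated control cultures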; conditions: S. cerevisiae rad52 mutant growth inhibition, active compounds read high
Procedure, shortened: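 Yeast strain carrying a DNA damage repair alteration was exposed to test compounds. Growth inhibition was measured relative to vehicle-treated controls.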

[2] = NCI Yeast Anticancer Drug Screen. Data for the rad50EPP+ strain (AID 151);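 further: 0% = growth of vehicle-treated control cultures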; conditions: S. cerevisiae rad50 mutant strain, active compounds read high
Procedure, shortened: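 Yeast strain carrying rad50 alteration (rad50EPP+) exposed to compounds; growth inhibition measured relative to vehicle-treated controls.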

[3] = NCI Yeast Anticancer Drug Screen. Data for the mgt1 strain (AID 153); conditions: S. cerevisiae mgt1 mutant growth inhibition, active compounds read high
Procedure, shortened: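 Yeast mgt1 strain (DNA repair/cell-cycle alteration panel) exposed to compounds; growth inhibition measured relative to vehicle-treated controls.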

[4] = NCI Yeast Anticancer Drug Screen. Data for the rad50 strain (AID 155);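 further: 0% = growth of vehicle-only cultures of the same strain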; conditions: S. cerevisiae rad50 strain growth inhibition, active compounds read high
Procedure, shortened: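 Inhibition values express reduced yeast growth in compound-treated cultures relative to vehicle-treated controls.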

[5] = NCI Yeast Anticancer Drug Screen. Data for the mec2-1 strain (AID 157); conditions: S. cerevisiae mec2-1 strain, active compounds read high
Procedure, shortened: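 mec2-1 yeast strain, carrying an alteration in DNA damage repair or cell cycle control, was exposed to compounds; growth inhibition was measured relative to vehicle-treated controls.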

[6] = NCI Yeast Anticancer Drug Screen. Data for the rad14 strain (AID 159);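 further: 0% = growth of vehicle-treated control cultures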; conditions: S. cerevisiae rad14 strain growth inhibition, active compounds read high
Procedure, shortened: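 A mutant yeast strain defective in DNA damage repair is treated with compound; inhibition of its growth is scored against untreated, vehicle-exposed cultures.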

[7] = NCI Yeast Anticancer Drug Screen. Data for the sgs1 mgt1 strain (AID 161);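 further: 0% = growth of cultures given vehicle only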; conditions: S. cerevisiae sgs1 mgt1 strain, active compounds read high
Procedure, shortened: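 Compounds are added to genetically altered yeast, and growth is compared with cultures given vehicle alone to give percent inhibition.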

[8] = NCI Yeast Anticancer Drug Screen. Data for the CLN2oe strain (AID 163);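 further: 0% = growth of vehicle-only control cultures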; conditions: S. cerevisiae CLN2oe strain, active compounds read high
Procedure, shortened: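 Yeast cells carrying a defined cell-cycle control alteration were exposed to test compounds. Growth inhibition was scored against vehicle-treated control cultures.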

[9] = NCI Yeast Anticancer Drug Screen. Data for the bub3 strain (AID 167); conditions: S. cerevisiae bub3 mutant strain, active compounds read high
Procedure, shortened: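 Steps: expose the mutant yeast strain to compound; grow alongside vehicle-treated cultures; measure growth; express inhibition against the vehicle cultures.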

[10] = NCI Yeast Anticancer Drug Screen. Data for the wt2 strain (AID 169);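 further: 0% = growth of vehicle-treated yeast cultures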; conditions: S. cerevisiae wt2 strain growth inhibition, active compounds read high
Procedure, shortened: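 Yeast cells were exposed to test compounds, and growth inhibition was measured relative to vehicle-treated controls.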

[11] = NCI Yeast Anticancer Drug Screen. Data for the mlh1 strain (AID 171);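 further: 0% = growth of vehicle-treated control cultures of the same strain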; conditions: S. cerevisiae mlh1 strain growth inhibition, active compounds read high
Procedure, shortened: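 Yeast carrying a defined genetic alteration in DNA damage repair or cell cycle control were exposed to test compounds. Growth inhibition was measured relative to vehicle-treated controls.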

[12] = NCI Yeast Anticancer Drug Screen. Data for the sgs1 strain (AID 173);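 further: 0% = growth of vehicle-only control cultures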; conditions: S. cerevisiae sgs1 mutant, active compounds read high
Procedure, shortened: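 Yeast mutant strains carrying defined defects in DNA damage repair or cell cycle control were exposed to test compounds. Growth inhibition was scored against vehicle-treated controls.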

[13] = NCI Yeast Anticancer Drug Screen. Data for the mlh1 rad18 strain (AID 175); conditions: S. cerevisiae mlh1 rad18 strain growth inhibition, active compounds read high
Procedure, shortened: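 Growth inhibition of the yeast strain was measured after compound exposure and expressed relative to vehicle-treated controls. The strain carries defined defects in DNA damage repair.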

[14] = NCI Yeast Anticancer Drug Screen. Data for the rad18 strain (AID 177); conditions: S. cerevisiae rad18 mutant growth inhibition, active compounds read high
Procedure, shortened: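 Yeast carrying a defined DNA damage repair alteration were exposed to compounds. Growth inhibition was expressed relative to vehicle-treated controls.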

[15] = NCI Yeast Anticancer Drug Screen. Data for the cln2 rad14 strain (AID 165);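 further: 0% = growth equal to vehicle treated cultures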; conditions: S. cerevisiae cln2 rad14 strain, active compounds read high
Procedure, shortened: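 Yeast carrying cln2 and rad14 alterations (cell cycle control and DNA damage repair) were exposed to compounds. Growth inhibition was measured against vehicle-treated controls.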

[16] = at 5.0 µM (retest, dose inferred, filed as 0.5)
[17] = at 50.0 µM (retest, dose inferred, filed as 5.0)

Measured: growth inhibition

CC(C)OP(=O)(OC(C)C)/C(Cl)=N/Nc1ccc([N+](=O)[O-])cc1
active: [1]; at 33.0 µM 90% | [1]; at 100.0 µM 95% | [2]; at 11.0 µM 93% | [2]; at 33.0 µM 96% | [2]; at 100.0 µM 96% | [3]; at 33.0 µM 78% | [3]; at 100.0 µM 94% | [4]; at 33.0 µM 93% | [4]; [17] 95% | [4]; at 50.0 µM 88.7% | [4]; at 100.0 µM 94% | [5]; at 33.0 µM 81% | [5]; [17] 80% | [5]; at 50.0 µM 81% | [5]; at 100.0 µM 90% | [6]; at 100.0 µM 80% | [7]; [17] 74% | [7]; at 50.0 µM 90.8% | [8]; at 11.0 µM 79% | [8]; at 33.0 µM 95% | [8]; at 100.0 µM 96% | [9]; at 11.0 µM 86% | [9]; at 33.0 µM 95% | [9]; [17] 95% | [9]; at 50.0 µM 91.6% | [9]; at 100.0 µM 95% | [10]; at 33.0 µM 71% | [10]; at 100.0 µM 93% | [11]; at 11.0 µM 86% | [11]; at 33.0 µM 96% | [11]; at 100.0 µM 94% | [12]; at 11.0 µM 94% | [12]; at 33.0 µM 97% | [12]; at 100.0 µM 98% | [13]; [17] 97% | [13]; at 50.0 µM 87.3% | [14]; at 11.0 µM 85% | [14]; at 33.0 µM 96% | [14]; at 100.0 µM 96%
inactive: [1]; at 1.2 µM -10% | [1]; at 3.7 µM -6% | [1]; at 11.0 µM 52% | [2]; at 1.2 µM 25% | [2]; at 3.7 µM 50% | [3]; at 1.2 µM -21% | [3]; at 3.7 µM -29% | [3]; at 11.0 µM 16% | [4]; at 1.2 µM -10% | [4]; at 3.7 µM -21% | [4]; [16] 19% | [4]; at 11.0 µM 61% | [5]; at 1.2 µM -5% | [5]; at 3.7 µM -3% | [5]; [16] 13% | [5]; at 11.0 µM 52% | [6]; at 1.2 µM -8% | [6]; at 3.7 µM 6% | [6]; at 11.0 µM 24% | [6]; at 33.0 µM 34% | [7]; [16] 6% | [8]; at 1.2 µM 18% | [8]; at 3.7 µM 20% | [9]; at 1.2 µM -4% | [9]; at 3.7 µM 3% | [9]; [16] 29% | [10]; at 1.2 µM 3% | [10]; at 3.7 µM 5% | [10]; at 11.0 µM 39% | [11]; at 1.2 µM 13% | [11]; at 3.7 µM 23% | [12]; at 1.2 µM 28% | [12]; at 3.7 µM 23% | [13]; [16] 47% | [14]; at 1.2 µM 29% | [14]; at 3.7 µM 28%

O=C(Cc1ccccc1)NN1C(=O)C(Cl)C1c1cc(Br)cc(Br)c1O (stereo not drawn)
active: [1]; at 11.0 µM 92% | [1]; at 33.0 µM 93% | [1]; at 100.0 µM 88% | [3]; at 11.0 µM 94% | [3]; at 33.0 µM 95% | [3]; at 100.0 µM 91% | [4]; at 11.0 µM 81% | [4]; at 33.0 µM 91% | [4]; [17] 94% | [4]; at 50.0 µM 97% | [4]; at 100.0 µM 84% | [5]; at 11.0 µM 95% | [5]; at 33.0 µM 95% | [5]; [17] 94% | [5]; at 50.0 µM 97.3% | [5]; at 100.0 µM 92% | [6]; at 11.0 µM 85% | [6]; at 33.0 µM 93% | [6]; at 100.0 µM 92% | [7]; [17] 96% | [7]; at 50.0 µM 98% | [8]; at 11.0 µM 95% | [8]; at 33.0 µM 94% | [8]; at 100.0 µM 86% | [15]; [17] 93% | [15]; at 50.0 µM 95.2% | [9]; [16] 98% | [9]; at 11.0 µM 94% | [9]; at 33.0 µM 96% | [9]; [17] 96% | [9]; at 50.0 µM 97% | [9]; at 100.0 µM 87% | [11]; at 11.0 µM 90% | [11]; at 33.0 µM 95% | [11]; at 100.0 µM 92% | [12]; at 11.0 µM 92% | [12]; at 33.0 µM 93% | [12]; at 100.0 µM 88% | [13]; [17] 94% | [13]; at 50.0 µM 97.2% | [14]; at 11.0 µM 88% | [14]; at 33.0 µM 91% | [14]; at 100.0 µM 84%
inactive: [1]; at 1.2 µM 4% | [1]; at 3.7 µM 33% | [2]; at 1.2 µM -6% | [2]; at 3.7 µM 1% | [2]; at 11.0 µM 29% | [2]; at 33.0 µM 56% | [2]; at 100.0 µM 59% | [3]; at 1.2 µM -5% | [3]; at 3.7 µM 14% | [4]; at 1.2 µM 2% | [4]; at 3.7 µM 20% | [4]; [16] 13% | [5]; at 1.2 µM -3% | [5]; at 3.7 µM 19% | [5]; [16] 56% | [6]; at 1.2 µM -3% | [6]; at 3.7 µM -3% | [7]; [16] 61% | [8]; at 1.2 µM -6% | [8]; at 3.7 µM 18% | [15]; [16] 46% | [9]; at 1.2 µM -8% | [9]; at 3.7 µM 12% | [11]; at 1.2 µM -3% | [11]; at 3.7 µM 8% | [12]; at 1.2 µM 4% | [12]; at 3.7 µM 30% | [13]; [16] 47% | [14]; at 1.2 µM 5% | [14]; at 3.7 µM 27%
